Laboratory results as given in PubChem BioAssay (NCI).
This is part of a sample that, as a whole, favours compounds with a hit. Of some 83,000 tested, about 20% had one in any assay.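 Treatment: one concentration, 48 hours, 96-well format. Scoring: percent growth, with anything below 10 considered active.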 Values without a mark were called inactive. Active and inactive are the calls of the source.

Legend:
Assay in all cases: NCI-60 one-dose screen, 48 h (100 = growth as untreated, 0 = no growth, -100 = all killed)
Settings in all cases: 10 µM unless noted
SR leukemia = system: SR leukemia
RPMI-8226 leukemia = system: RPMI-8226 leukemia
OVCAR-8 ovarian = system: OVCAR-8 ovarian
OVCAR-5 ovarian = system: OVCAR-5 ovarian
OVCAR-4 ovarian = system: OVCAR-4 ovarian
SK-OV-3 ovarian = system: SK-OV-3 ovarian
IGROV1 ovarian = system: IGROV1 ovarian
OVCAR-3 ovarian = system: OVCAR-3 ovarian
HS 578T breast = system: HS 578T breast
NCI/ADR-RES ovarian = system: NCI/ADR-RES ovarian
T-47D breast = system: T-47D breast
BT-549 breast = system: BT-549 breast
MDA-MB-435 melanoma = system: MDA-MB-435 melanoma
SW-620 colon = system: SW-620 colon
MCF7 breast = system: MCF7 breast
HCT-116 colon = system: HCT-116 colon
HCC-2998 colon = system: HCC-2998 colon
KM12 colon = system: KM12 colon

Compound	growth (SR leukemia)	growth (RPMI-8226 leukemia)	growth (OVCAR-8 ovarian)	growth (OVCAR-5 ovarian)	growth (OVCAR-4 ovarian)	growth (SK-OV-3 ovarian)	growth (IGROV1 ovarian)	growth (OVCAR-3 ovarian)	growth (HS 578T breast)	growth (NCI/ADR-RES ovarian)	growth (T-47D breast)	growth (BT-549 breast)	growth (MDA-MB-435 melanoma)	growth (SW-620 colon)	growth (MCF7 breast)	growth (HCT-116 colon)	growth (HCC-2998 colon)	growth (KM12 colon)
N/C(=N\C(N)=N\c1nc2ccccc2s1)c1cnccn1	0% (active)	13.3%	28.1%	60.1%	14.9%	12.9%	-1.19% (active)	3.95% (active)	49%	61.7%	18.2%	38.3%	4.7% (active)	11.4%	11.4%	8.53% (active)	18.5%	8.11% (active)
CCOC(=O)C1=C(CCl)NC(=O)NC1c1ccc2c(c1)OCO2 (stereo unspecified)	28%	15.3%	45.7%	24.6%	32.5%	81.8%	37.2%	24.8%	71.9%	58.6%	31.3%	32.4%	35.7%	26.7%	9.21% (active)	8.65% (active)	83.1%	84.3%
Nc1c(C(=O)Nc2cccc3cnccc23)sc2nc3c(cc12)CN(Cc1ccccc1)CC3	95.5%	99.7%	106%	105%	105%	111%	99.9%	108%	104%	112%	102%	100%	108%	104%	96.5%	100%	115%	102%
CCC(=O)Oc1ccc(/C(=C(\C)c2ccccc2)c2ccc(OCCN3CCCCC3)cc2)cc1	20.3%	62.9%	81.6%	90.9%	80.6%	75.5%	93.8%	84.3%	72.9%	74.8%	34.3%	82.6%	81.4%	–	24.2%	60.9%	65.2%	65%
CC(C)(C)c1ccc(NS(=O)(=O)c2ccc3nc(NC(=O)c4cnccn4)[nH]c3c2)cc1	4.26% (active)	24.3%	45.6%	57%	37%	53.5%	37.4%	-12.3% (active)	-1.91% (active)	30.6%	25.6%	26.6%	-41% (active)	18.1%	18%	25.4%	70.2%	16.6%
N/C(=N\C(N)=N\c1nc2ccccc2s1)c1cccc(Cl)c1	16.6%	80.8%	70.8%	111%	71.5%	98.3%	75.9%	99.2%	97%	77.4%	46.9%	81.1%	99.3%	–	69.9%	73.8%	104%	40.8%
CN1[C@@H]2CC[C@H]1/C(=C\c1ccccc1)C(=O)/C2=C/c1ccccc1	19.2%	27%	-9.6% (active)	98.4%	48.4%	79.1%	41.7%	14.4%	33.7%	10.7%	56%	35%	25%	28.8%	20.4%	11.9%	63.3%	20.7%
Nc1ccccc1NC(=O)c1ccc(-n2nc(-c3ccccc3)c3ccccc32)cc1	48.6%	-8.09% (active)	62.6%	87.1%	77%	107%	68.5%	72.6%	83.5%	54%	76.9%	-92.3% (active)	92.2%	–	57.1%	58.1%	104%	–
N#C/C(=C\c1c(-c2ccccc2)[nH]c2ccccc12)C(=O)c1ccc(Cl)cc1	48.6%	-9.73% (active)	46.6%	62.5%	-11.2% (active)	53.3%	59%	-33.2% (active)	4.84% (active)	-2.46% (active)	84.9%	64.7%	13.5%	–	-27.9% (active)	30.9%	30.7%	20%
Cc1cnc(C(=O)Nc2nc3ccc(S(=O)(=O)Nc4ccc(C(C)(C)C)cc4)cc3[nH]2)cn1	12.3%	18.6%	29.2%	34.8%	46.5%	43%	35.1%	-14.3% (active)	4.25% (active)	13.8%	27.1%	26.7%	-64.6% (active)	18.6%	22.4%	14.2%	33.3%	22.9%
COC(=O)C1=C(C(=O)ON)[C@@H]2C=C[C@@]1([C@@H](Cc1ccccc1)Nc1ccccc1)O2	8.17% (active)	21.7%	92.8%	89%	79.9%	107%	85.6%	-79.1% (active)	109%	89.8%	-35.9% (active)	–	101%	–	90.8%	-77.7% (active)	93.6%	96.5%
